Screening data from PubChem BioAssay.
This is a sample that favours compounds with a hit; in the whole collection about 4.8% have one here.
hcDAF12 agonist: activators of H. contortus DAF-12 nuclear receptor; activation, % at 6.8 µM; hit rate 1.4% among 370,000; HEK293 hcDAF-12 lit1-tk-luc reporter, luminescence; 0% DMSO, 100% Δ7-dafachronic acid;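 active means activation above the mean of all tested compounds plus 3 SD, cut at about 5.5% in these data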;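 further: 100% = response to 3 µM Δ7-dafachronic acid high control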
DAX1 inh-1: inhibits human nuclear receptor DAX1; P51843; hit rate 0.99% among 340,000; inhibition, % at 6.75 µM; AID 504766; HEK293 Gal4-DAX1 luciferase reporter, luminescence;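 active means inhibition above the mean over all tested compounds plus 3 SD, cut at about 4.2% in these data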;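 further: 0% = DAX1-transfected cells with DMSO and 100% = empty-vector control cells with DMSO; inhibition shows as a rise in luminescence from relieved DAX1 repression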
SMARCA2 act: activators of SMARCA2 function. MG213 cells, MMTV-luciferase reporter, dexamethasone, overnight. hit rate 1% among 370,000. activation, % at 9.1 µM; in the data active means activation above about 7.8%;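 further: 0% = vehicle wells and 100% = reference activator wells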
ssDAF12 agonist: activates DAF-12 receptor from parasite S. stercoralis; activation, % at 6.8 µM; hit rate 1% among 370,000; HEK293 ssDAF-12/GRIP1 lit1-tk-luc reporter, luminescence; % of 3 µM dafachronic acid response;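 active means activation above the mean over all tested compounds plus 3 SD, cut at about 0.9% in these data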;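 further: 0% = DMSO-only wells and 100% = 3 µM delta7-dafachronic acid wells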
hgDAF-12 ag: agonists of H. glycines DAF-12 nuclear receptor. HEK293 GAL4-hgDAF12 UAS-luciferase reporter, agonist luminescence; normalized to butyrate control. activation, % at 6.8 µM. hit rate 1.8% among 370,000. AID 687014;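 active means activation above a cutoff set at the mean of all screened compounds plus 3 SD, cut at about 10% in these data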;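 further: 0% = DMSO wells and 100% = sodium butyrate wells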
DAX1 inh-2: DAX1 (NR0B1) inhibition, primary screen; HEK293T StAR-luciferase reporter, SF-1/DAX-1 repression relief; inhibition, % at 6.8 µM; hit rate 1.1% among 370,000; AID 652010;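 active means inhibition above the mean over all tested compounds plus 3 SD, cut at about 3.6% in these data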;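 further: 0% = DAX-1 cells with DMSO and 100% = cells lacking DAX-1 with DMSO; higher inhibition means more luminescence from relief of DAX-1 repression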
hgDAF12 conf: confirmation of H. glycines DAF-12 agonists; activation, % at 6.8 µM; shares compounds with hgDAF-12 ag; HEK293 GAL4-hgDAF12 luciferase reporter, agonist mode; percent of butyrate response; hit rate 80% among 3,300;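 active means mean activation over triplicate wells above the hit cutoff derived from the earlier primary screen, cut at about 11% in these data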;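 further: 0% = DMSO low control and 100% = 2 mM sodium butyrate high control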
LXRb DAF12 ctr: activates human LXR-beta, counter-screen for DAF-12 agonists | HEK293 Gal4-LXR luciferase reporter, 24 h | 3,300 tested, under 10 active | activation, % at 6.8 µM | shares compounds with hgDAF-12 ag;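 active means mean activation of the triplicate above a set limit carried over from the primary screen, none filed active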
Target sequence (P55055 whole entry, looked up, the tested form may be a part): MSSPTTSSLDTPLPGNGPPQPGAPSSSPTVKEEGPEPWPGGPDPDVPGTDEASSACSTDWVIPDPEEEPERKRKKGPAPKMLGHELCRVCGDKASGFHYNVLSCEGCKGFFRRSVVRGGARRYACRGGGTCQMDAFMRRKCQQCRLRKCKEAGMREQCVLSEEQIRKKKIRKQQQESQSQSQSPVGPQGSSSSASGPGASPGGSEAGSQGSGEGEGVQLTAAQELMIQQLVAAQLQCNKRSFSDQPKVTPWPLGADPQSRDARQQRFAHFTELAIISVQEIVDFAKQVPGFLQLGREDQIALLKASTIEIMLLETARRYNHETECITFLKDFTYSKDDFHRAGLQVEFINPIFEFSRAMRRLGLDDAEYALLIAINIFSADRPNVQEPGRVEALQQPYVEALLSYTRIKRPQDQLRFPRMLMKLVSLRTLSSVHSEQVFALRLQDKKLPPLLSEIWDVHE
Numbers without * were called inactive; . = no result given.

SMILES	hcDAF12 agonist	DAX1 inh-1	SMARCA2 act	ssDAF12 agonist	hgDAF-12 ag	DAX1 inh-2	hgDAF12 conf	LXRb DAF12 ctr
Cc1sc2ncn(CC(=O)N3CCOCC3)c(=O)c2c1-c1ccccc1	0	-1	-1	-2	-3	1	.	.
Cc1nc2ccccc2n1Cc1ccc(Br)cc1	-5	-6	-6	-3	-7	-1	.	.
CCOC(=O)c1[nH]c(C)c(C(=O)Nc2ccc3c(c2)OCCO3)c1C	-3	-1	-1	-2	-2	-1	.	.
COc1ccc(C(=O)c2cc3cccc(OC)c3o2)cc1	1	3	4	-1	19*	3	14*	1
CCC1CCC2(CC1)NC(=O)N(CC(=O)NCc1ccccc1Cl)C2=O (stereo not given)	-1	-1	3	-1	0	-1	.	.
CCc1ccc(-c2csc(NC(=O)Oc3ccccc3)n2)cc1	1	1	6	0	15*	3	6	0
O=C(N/N=C\c1cccc(Cl)c1)c1n[nH]c2c1CCCC2	2	1	5	-1	14*	3	11*	1
COc1ccc(NC(=O)/C=C/c2ccccc2)c([N+](=O)[O-])c1	2	2	7	0	16*	2	12*	0
CC(C)CSc1nnc2c(n1)[nH]c1ccccc12	6.4*	2	2	1.2*	14*	4.0*	12*	1
O=c1c2ccccc2nnn1CSc1ccccc1	3	1	7	-1	16*	3.6*	14*	1
CCOC(=O)N/N=C1\CCc2ccccc21	4	0	2	0	15*	1	8	0
CC(C(=O)N(C)C1CCS(=O)(=O)C1)N1C(=O)/C(=C/c2ccc(F)cc2)SC1=S (stereo not given)	1	0	-2	-1	2	0	.	.
Cc1ccc(Nc2nc(N)nc(CSc3ncccn3)n2)cc1	3	2	4	1	16*	2	14*	1
Cc1c(NC(=O)c2ccc(C(C)(C)C)cc2)cccc1[N+](=O)[O-]	0	2	2	-1	14*	1	7	0
Cn1c(=O)oc2cc(S(=O)(=O)Nc3cccc(C(=O)O)c3)ccc21	0	-1	0	-1	0	0	.	.
O=C(Nc1ccc([N+](=O)[O-])cc1)Nc1ccc2c(c1)OCCO2	3	3	3	0	17*	0	20*	1
C/C(CC(=O)Nc1ccc(Cl)c(C(F)(F)F)c1)=N\NC(N)=S	1	1	-4	-1	-2	0	.	.
Cc1cccc(OCCCC(=O)NNC(=O)c2ccc(F)cc2)c1	2	0	3	-1	1	0	.	.
O=c1c2ccccc2nc(-c2ccco2)n1Cc1ccccc1	3	2	4	-1	14*	1	12*	0
COC(=O)N/N=C(\C)c1ccc(C)c([N+](=O)[O-])c1	-4	1	-1	-1	0	0	.	.
c1ccc(-n2nc3c(ccc4cnnc43)[nH]2)cc1	5.7*	1	4	1	19*	2	12*	1
C/C(=N\Nc1ccc([N+](=O)[O-])cc1)c1ccc(O)cc1	2	.	-3	-1	16*	1	9	0
Oc1ccc(C[C@@H]2CNCCN2CCCCC2CCCCC2)cc1	-1	1	-2	-1	1	0	.	.
Cn1cnnc1SC1c2cccc3cccc(c23)C1NS(=O)(=O)c1ccc(Cl)cc1 (stereo not given)	3	0	1	1	5	0	.	.
Cc1cc(C(=O)Nc2nnc(C3CCCCC3)s2)cs1	3	2	4	0	4	1	.	.
COc1ccc(-c2cc(=O)c3cc(C)ccc3[nH]2)cc1	5.7*	0	4	1	16*	3	16*	1
C(=N\Nc1nc2ccccc2[nH]1)/c1ccccc1	-4	1	-7	-2	-2	1	.	.
Cc1ccc(-c2nnc(CCC(=O)NCC3C4CC5CC(C4)CC3C5)o2)s1 (stereo not given)	5	3	4	0	14*	2	10	0
O=C(NCc1cccs1)c1nn2cccnc2c1Cl	0	1	3	0	3	0	.	.
